# Compound activity (PubChem BioAssay)
# D3 ag: qHTS of D3 Dopamine Receptor Agonist: qHTS; D(3) dopamine receptor (Homo sapiens), P35462; D3R DiscoveRx beta-arrestin cells, luminescence, 90 min; max activation, %; 410,000 tested, 0.58% active; AID 652048, 2013; in the data active = max activation above about 30%; also: 0% is about no effect
# Target sequence (P35462 whole entry, looked up): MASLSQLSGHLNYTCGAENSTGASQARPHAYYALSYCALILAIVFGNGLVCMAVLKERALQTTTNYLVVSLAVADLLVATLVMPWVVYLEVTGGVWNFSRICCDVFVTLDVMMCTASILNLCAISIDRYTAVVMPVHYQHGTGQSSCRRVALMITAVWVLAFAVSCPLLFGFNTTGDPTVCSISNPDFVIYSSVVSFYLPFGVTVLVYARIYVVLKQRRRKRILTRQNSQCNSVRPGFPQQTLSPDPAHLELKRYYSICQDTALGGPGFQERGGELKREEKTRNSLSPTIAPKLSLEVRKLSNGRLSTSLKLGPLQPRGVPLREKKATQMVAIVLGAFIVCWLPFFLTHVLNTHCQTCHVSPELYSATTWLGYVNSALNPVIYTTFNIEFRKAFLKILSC
#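 Agonist mode: compounds and dopamine controls were applied to plated cells for 90 min at 37 degrees C after an overnight attachment at 1500 cells/well. Luminescent read-out followed 30 - 60 minutes at room temperature with DiscoveRx detection reagent.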
# D1 antag: Antagonist of Human D 1 Dopamine Receptor: qHTS; 360,000 tested, 3.2% active; D(1A) dopamine receptor (Homo sapiens), P21728; AID 504652, 2011; activity change, negative = inhibition, % at 10 µM; HEK293 TREx D1 cells, calcium flux, dopamine EC80; hits give low values; in the data active = activity change below about -30%; also: % is scaled to controls: 0 for no effect and ±100 for the full control effect
#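 Using tetracycline-induced force-coupled D1 Hek293 cells and a calcium dye, signals were followed for 180 s after compound, then for 180 s after EC80 dopamine, to detect inhibitors.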
# D3 antag: qHTS of D3 Dopamine Receptor Antagonist: qHTS; D3R cells, DiscoveRx beta-arrestin luminescence, antagonist mode; hits give low values; max response, negative = inhibition, %; 360,000 tested, 2.5% active; in the data active = max response below about -50%; also: % is scaled to controls: 0 for no effect and ±100 for the full control effect
#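 Cells plated overnight at 1500 cells/well, then exposed to library compounds with dopamine controls for 90 minutes at 37 degrees C. DiscoveRx reagent added for 30–60 minutes at room temperature; luminescence read, quantitative HTS format.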
# D1 PAM: Potentiators of Human D1 Dopamine Receptor: qHTS; HEK293 TREx D1 cells, calcium flux, dopamine EC20 potentiation; 360,000 tested, 0.036% active; D(1A) dopamine receptor (Homo sapiens), P21728; potentiation, % at 10 µM; in the data active = potentiation above about 30%; also: 0% is about no effect
# D1 ag: Allosteric Agonists of the Human D1 Dopamine Receptor: qHTS; AID 504660, 2011; HEK293 T-REx D1 cells, calcium flux, agonist mode; activation, % at 2 µM; D(1A) dopamine receptor (Homo sapiens), P21728; 360,000 tested, 1% active; in the data active = activation above about 30%; also: 0% is about no effect
#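 Agonism was scored from calcium flux recorded over 180 s (1 read/s) after pintool compound addition, following a 10-cycle baseline. Cells were inducible force-coupled HEK293 TREx D1, plated overnight at 30 C and loaded with no-wash calcium dye.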
# Starred values were filed as active, the others as inactive; x = not tested or not shown. Compounds with a hit are over-represented: about 6% of the library has one in this group of screens.
SMILES,D3 ag,D1 antag,D3 antag,D1 PAM,D1 ag
CCc1nc2ccc(C(=O)NCCN3CCOCC3)cn2c1N(C=O)Cc1ccc(OC)cc1,-2,x,-21,x,x
C=CCc1ccccc1OCC(=O)O,-2,3,9,-7,3
Cc1ccc(OCCn2c(=O)n(C)c3ccccc32)cc1,8,3,14,4,3
O=C(CCCCN1CCCCC1)c1ccccc1,-19,x,-27,x,x
Cc1ccccc1C(=O)N1CCC(C(=O)Nc2ccc(F)cc2F)CC1,5,-15,x,-1,1
CC1CCN(S(=O)(=O)c2ccc(NC(=O)CN3CCN(c4ccccc4)CC3)cc2)CC1,110*,14,12,-3,1
Cc1cccnc1C(NC(=O)C1CCN(Cc2ccc3ccccc3n2)CC1)c1ccc(Cl)cc1 (stereo unspecified),-12,x,-68*,x,x
CC(C)(C)OC(=O)C[C@@H]1C/C=C\C[C@@H](CC(=O)N(CCO)Cc2ccccc2)C(=O)NCCOC1=O,-27,x,-123*,x,x
CC(C)(C)NCCC(O)c1cc(C(F)(F)F)nc2c(C(F)(F)F)cccc12 (stereo unspecified),-5,x,1,x,x
Cc1ccc(Cc2c(-c3cccc(Cl)c3)nc3c4ccccc4ccn23)cc1,3,x,26,x,x
O=c1c2sc3ccccc3c2n(Cc2ccccc2)c(=O)n1CCc1ccccc1,1,-52*,x,-1,0
CCC(=O)N1CCN(c2ccc(NC(=O)COc3ccccc3[N+](=O)[O-])cc2)CC1,0,-11,26,-4,31*
COC(=O)c1cn(Cc2ccc(C(F)(F)F)cc2)cc(F)c1=O,2,-31*,2,-7,0
CCOC(=O)C(=O)Nc1nccs1,1,-34*,-16,-3,0
Cc1ccc(NC(=O)C2CCCN(S(=O)(=O)c3c(C)n[nH]c3C)C2)cc1Cl (stereo unspecified),-2,6,x,2,36*
CCCN1CCN(CCCNC(=O)CCN2C(=O)COc3ccccc32)CC1,-10,11,0,9,3
CC(=O)c1ccc2c(c1)OCCOCCOCCOCCOCCO2,-5,-17,-9,-8,3
Cc1cc(C)c([N+](=O)[O-])cc1NC(=O)CCSc1ccccc1Cl,-1,-35*,-5,1,5
CCCCNC(=O)C1CC(c2cccc(F)c2)=NO1 (stereo unspecified),-6,-45*,-7,8,5
COc1cccc(NC(=O)c2ccccc2-c2nc(-c3ccc(Cl)cc3)no2)c1,9,-33*,-7,3,7
Cc1ccc(NC(=O)CSC2=NN3CCCC(=O)N=C3S2)c(C)c1,-4,-16,6,-3,3
Cc1ccc(NC(=S)N(CCN(C)C)Cc2cccs2)cc1,-8,-36*,1,-8,4
Cc1ccc([C@H]2Nc3ccc(S(=O)(=O)Nc4cccc(Cl)c4C)cc3[C@H]3C=CC[C@H]32)cc1,15,5,x,0,4
O=C(CSc1ccccc1F)OCC(=O)N1CCN(C(=O)c2ccco2)CC1,-22,-5,-16,3,0
O=C(Nc1cccc(N2CCCC2)c1)c1cccs1,-33,12,-51*,1,0
CCn1cc(C(=O)OCC(=O)OC2CC(C)CCC2C(C)C)c(=O)c2ccc(C)nc21 (stereo unspecified),-1,-1,-81*,0,6
CN[C@H]1C[C@@H](c2ccccc2)N(C(C)=O)C[C@H]1CO,-2,x,0,x,x
CCOc1ccc(OCCSc2nc3ccccc3[nH]2)cc1,2,-18,-13,-6,7
